# According to the supplement of paper PMC8728848:
# About 410 targets per protein were measured; listed, in parts, are those with the strongest signals and a random draw of the rest.
# B1: HBHA-Rv (Mycobacterium tuberculosum), P0A5P6 (protein)
# chain: MAENSNIDDIKAPLLAALGAADLALATVNELITNLRERAEETRTDTRSRVEESRARLTKLQEDLPEQLTELREKFTAEELRKAAEGYLEAATSRYNELVERGEAALERLRSQQSFEEVSARAEGYVDQAVELTQEALGTVASQTRAVGERAAKLVGIELPKKAAPAKKAAPAKKAAPAKKAAAKKAPAKKAAAKKVTQK
# Experiments:
# Assay in all cases: glycan array binding signal (z-score within array); higher = stronger binding
# Conditions in all cases: glycan notation: IUPAC condensed, linker removed
# [1] = target: Fuc(a1-2)Gal(b1-3)[Fuc(a1-4)]GlcNAc(b1-3)[Fuc(a1-3)[Gal(b1-4)]GlcNAc(b1-6)]Gal(b1-4)Glc
# Summary of the method: (§1)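 The binding signal is a Z-score computed within each array. Data were drawn from 3228 arrays in the Consortium for Functional Glycomics database, restricted to those with a known protein sequence. Scores were averaged over arrays of the same protein sequence at different concentrations or buffers, and over linkers, and negative values can be taken as non-binding.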
# [2] = target: Fuc(a1-2)Gal(b1-4)Glc6S
# Summary of the method: as §1
# [3] = target: Fuc(a1-2)Gal(b1-4)GlcNAc(b1-3)[Fuc(a1-3)[Gal(b1-4)]GlcNAc(b1-6)]Gal(b1-4)Glc
# Summary of the method: as §1
# [4] = target: Fuc(a1-2)Gal6S(b1-3)GlcNAc6S
# Summary of the method: as §1
# [5] = target: Fuc(a1-2)Gal6S(b1-4)Glc
# Summary of the method: as §1
# [6] = target: Fuc(a1-2)[Gal(a1-3)]Gal(b1-3)GlcNAc(b1-3)GalNAc
# Summary of the method: as §1
# [7] = target: Fuc(a1-2)[Gal(a1-3)]Gal(b1-4)GlcNAc(b1-3)GalNAc
# Summary of the method: as §1
# [8] = target: Fuc(a1-2)[Gal(a1-3)]Gal(b1-4)GlcNAc(b1-3)[Fuc(a1-2)[Gal(a1-3)]Gal(b1-4)GlcNAc(b1-6)]GalNAc
# Summary of the method: as §1
# [9] = target: Fuc(a1-2)[GalNAc(a1-3)]Gal(b1-4)Glc
# Summary of the method: as §1
# [10] = target: Fuc(a1-3)[Gal(b1-4)]Glc6S
# Summary of the method: as §1
# [11] = target: Fuc(a1-3)[Gal(b1-4)]GlcNAc(b1-3)GalNAc
# Summary of the method: as §1
# [12] = target: Fuc(a1-3)[Gal3S(b1-4)]Glc
# Summary of the method: as §1
# [13] = target: Fuc(a1-4)GlcNAc
# Summary of the method: as §1
# [14] = target: Gal(a1-3)Gal(b1-4)GlcNAc(b1-6)GalNAc
# Summary of the method: as §1
# [15] = target: Gal(b1-3)GlcNAc(b1-2)Man(a1-3)[GlcNAc(b1-4)][Gal(b1-3)GlcNAc(b1-2)Man(a1-6)]Man(b1-4)GlcNAc(b1-4)GlcNAc
# Summary of the method: as §1
# [16] = target: Gal(b1-3)GlcNAc(b1-3)Gal(b1-4)[Fuc(a1-3)]GlcNAc(b1-6)[Gal(b1-3)GlcNAc(b1-3)]Gal(b1-4)Glc
# Summary of the method: as §1
# [17] = target: Gal(b1-3)GlcNAc(b1-6)GalNAc
# Summary of the method: as §1
# [18] = target: Gal(b1-3)[Fuc(a1-4)]GlcNAc(b1-2)Man
# Summary of the method: as §1
# [19] = target: Gal(b1-4)GlcNAc(b1-2)Man
# Summary of the method: as §1
# [20] = target: Gal(b1-4)GlcNAc(b1-2)Man(a1-3)[Gal(b1-4)GlcNAc(b1-2)Man(a1-6)]Man(b1-4)GlcNAc(b1-4)GlcNAc
# Summary of the method: as §1
# [21] = target: Gal(b1-4)GlcNAc(b1-2)Man(a1-3)[Gal(b1-4)GlcNAc(b1-2)Man(a1-6)][GlcNAc(b1-4)]Man(b1-4)GlcNAc(b1-4)[Fuc(a1-6)]GlcNAc
# Summary of the method: as §1
# [22] = target: Gal(b1-4)GlcNAc(b1-2)Man(a1-3)[GlcNAc(b1-4)][Gal(b1-4)GlcNAc(b1-2)Man(a1-6)]Man(b1-4)GlcNAc(b1-4)GlcNAc
# Summary of the method: as §1
# [23] = target: Gal(b1-4)GlcNAc(b1-2)[Gal(b1-4)GlcNAc(b1-4)]Man(a1-3)[GlcNAc(b1-4)][Gal(b1-4)GlcNAc(b1-2)[Gal(b1-4)GlcNAc(b1-6)]Man(a1-6)]Man(b1-4)GlcNAc(b1-4)GlcNAc
# Summary of the method: as §1
# [24] = target: Gal(b1-4)GlcNAc(b1-2)[Gal(b1-4)GlcNAc(b1-6)]Man(a1-6)[GlcNAc(b1-4)][Gal(b1-4)GlcNAc(b1-2)[Gal(b1-4)GlcNAc(b1-4)]Man(a1-3)]Man(b1-4)GlcNAc(b1-4)[Fuc(a1-6)]GlcNAc
# Summary of the method: as §1
# [25] = target: Gal(b1-4)GlcNAc(b1-3)Gal(b1-4)GlcNAc(b1-3)Gal(b1-4)GlcNAc(b1-2)[Gal(b1-4)GlcNAc(b1-3)Gal(b1-4)GlcNAc(b1-3)Gal(b1-4)GlcNAc(b1-6)]Man(a1-6)[Gal(b1-4)GlcNAc(b1-3)Gal(b1-4)GlcNAc(b1-3)Gal(b1-4)GlcNAc(b1-2)Man(a1-3)]Man(b1-4)GlcNAc(b1-4)[Fuc(a1-6)]GlcNAc
# Summary of the method: as §1
# [26] = target: Gal(b1-4)GlcNAc(b1-3)Gal(b1-4)GlcNAc(b1-6)[Gal(b1-3)]GalNAc
# Summary of the method: as §1
# [27] = target: Gal(b1-4)GlcNAc(b1-3)[Fuc(a1-3)GlcNAc(b1-6)]Gal(b1-4)Glc
# Summary of the method: as §1
binder,measurement,setting,value
B1,glycan array binding signal (z-score),[1],-0.277
same,glycan array binding signal (z-score),[2],-0.121
same,glycan array binding signal (z-score),[3],-0.392
same,glycan array binding signal (z-score),[4],4.34
same,glycan array binding signal (z-score),[5],0.069
same,glycan array binding signal (z-score),[6],-0.259
same,glycan array binding signal (z-score),[7],-0.204
same,glycan array binding signal (z-score),[8],2.82
same,glycan array binding signal (z-score),[9],0.064
same,glycan array binding signal (z-score),[10],-0.398
same,glycan array binding signal (z-score),[11],-0.275
same,glycan array binding signal (z-score),[12],-0.017
same,glycan array binding signal (z-score),[13],20
same,glycan array binding signal (z-score),[14],0.154
same,glycan array binding signal (z-score),[15],0.595
same,glycan array binding signal (z-score),[16],-0.453
same,glycan array binding signal (z-score),[17],-0.248
same,glycan array binding signal (z-score),[18],1.28
same,glycan array binding signal (z-score),[19],1.37
same,glycan array binding signal (z-score),[20],0.061
same,glycan array binding signal (z-score),[21],-0.352
same,glycan array binding signal (z-score),[22],-0.309
same,glycan array binding signal (z-score),[23],-0.455
same,glycan array binding signal (z-score),[24],-0.428
same,glycan array binding signal (z-score),[25],-0.41
same,glycan array binding signal (z-score),[26],-0.399
same,glycan array binding signal (z-score),[27],-0.398
